Test [1] is described as follows: ATG_CRE_CIS: Attagene CIS-FACTORIAL HepG2 Assay for human cAMP Responsive Element (CRE) binding protein 3 (AID 2282926). The conditions noted are these: HepG2 CRE cis-reporter, Attagene multiplexed mRNA; actives raise or lower the signal. A digest of the protocol:
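Endogenous transcription factor activity read via CRE-regulated reporter transcripts in transfected HepG2 cells. After 24 h exposure, RNA was reverse-transcribed, amplified, fluorescently labelled and sized by capillary electrophoresis; gain or loss fitted against DMSO.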

Test [2] in a line: ATG_CMV_CIS: Attagene CIS-FACTORIAL HepG2 Assay for human CMV (Internal Marker) (AID 2282928).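 Further: endpoint acts as a background internal control marker rather than a target.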 To be noted: HepG2 CMV promoter reporter, transcription factor profiling; actives raise or lower the signal. An outline of the steps: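 24 h chemical treatment, HepG2 with transient multi-reporter transfection; RNA → oligo(dT) RT → PCR → 6-FAM extension → HpaI digest → CE fluorescence. Bidirectional fit, DMSO negative control.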

Test [3] deals with Aryl hydrocarbon receptor (Homo sapiens) (UniProt P35869). Kind of test: ATG_Ahr_CIS: Attagene CIS-FACTORIAL HepG2 Assay for human Aryl Hydrocarbon Receptor (Ahr) (AID 2282930). To be noted: HepG2 AhR cis-factorial reporter transcription; actives raise or lower the signal. A digest of the protocol: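 Read-out: reporter mRNA quantified by RT-PCR with fluorescent primer extension and capillary electrophoresis. Human HepG2 liver cells carried transfected cis-promoter reporter units and were exposed to chemical for 24 h; gain or loss fitted relative to DMSO.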
Chain of Aryl hydrocarbon receptor (Homo sapiens) (P35869 whole entry, looked up): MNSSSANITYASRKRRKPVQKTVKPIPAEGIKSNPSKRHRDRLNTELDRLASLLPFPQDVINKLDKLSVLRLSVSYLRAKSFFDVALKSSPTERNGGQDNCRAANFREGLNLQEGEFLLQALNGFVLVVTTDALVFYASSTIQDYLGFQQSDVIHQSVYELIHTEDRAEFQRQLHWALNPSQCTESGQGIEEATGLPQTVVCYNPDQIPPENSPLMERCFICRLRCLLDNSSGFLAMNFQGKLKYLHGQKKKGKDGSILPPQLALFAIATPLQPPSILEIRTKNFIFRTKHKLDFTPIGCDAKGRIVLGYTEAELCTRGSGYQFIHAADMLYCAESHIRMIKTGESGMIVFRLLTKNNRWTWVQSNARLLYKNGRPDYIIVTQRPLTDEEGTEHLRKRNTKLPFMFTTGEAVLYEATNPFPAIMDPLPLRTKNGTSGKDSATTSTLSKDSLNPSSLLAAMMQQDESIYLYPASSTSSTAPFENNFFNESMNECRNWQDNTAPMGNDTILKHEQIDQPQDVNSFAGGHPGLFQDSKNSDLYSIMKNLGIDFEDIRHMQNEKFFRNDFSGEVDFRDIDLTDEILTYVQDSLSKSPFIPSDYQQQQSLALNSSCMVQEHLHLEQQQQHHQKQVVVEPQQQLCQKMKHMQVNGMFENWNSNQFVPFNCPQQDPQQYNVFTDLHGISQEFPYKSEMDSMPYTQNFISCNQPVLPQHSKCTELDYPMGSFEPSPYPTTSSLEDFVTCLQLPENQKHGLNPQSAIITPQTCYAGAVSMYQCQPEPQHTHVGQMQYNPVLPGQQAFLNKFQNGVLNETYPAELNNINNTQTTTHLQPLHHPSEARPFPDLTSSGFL

Test [4] can be described thus: ATG_AP_1_CIS: Attagene CIS-FACTORIAL HepG2 Assay for human Activator Protein 1 (AP-1) (AID 2282931). The conditions noted are these: HepG2 Attagene cis-factorial AP-1 reporter mRNA; actives raise or lower the signal. An outline of the steps:
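Bidirectional concentration-response fitting against DMSO controls. Underlying signal: reporter mRNA from cis-promoter constructs in transiently transfected HepG2, measured after 24 h by RT-PCR and capillary electrophoresis.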

Test [5] can be described thus: ATG_AP_2_CIS: Attagene CIS-FACTORIAL HepG2 Assay for human Activator Protein 2 (AP-2) (AID 2282932). To be noted: HepG2 AP-2 cis-reporter, Attagene transcription factor profiling; actives raise or lower the signal. An outline of the steps: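 Read-out: fluorescent reporter mRNA via RT-PCR and capillary electrophoresis, 24 h post-dose in transiently transfected HepG2. Endogenous factors drive cis-promoter reporters; gain or loss of signal fitted bidirectionally against DMSO.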

The nature of test [6]: ATG_BRE_CIS: Attagene CIS-FACTORIAL HepG2 Assay for human Bone Morphogenetic Protein (BMP) Response Element (BRE) (AID 2282933). The conditions noted are these: HepG2 BMP response element reporter, Attagene transcription factor profiling; actives raise or lower the signal. An outline of the steps:
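Endogenous transcription factor activity at a BMP response element was monitored in transfected HepG2 cells 24 h after dosing. Fluorescent RT-PCR products were resolved by capillary electrophoresis, and activity was fitted in both directions versus DMSO.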

Test [7] concerns the target Retinoic acid receptor alpha (Homo sapiens) (UniProt P10276). Description: ATG_DR5_RAR_CIS: Attagene CIS-FACTORIAL HepG2 Assay for human Retinoic Acid Receptor Alpha (RARE), DR5 submotif (AID 2282934). The conditions noted are these: HepG2 Attagene cis-factorial RARE DR5 reporter, mRNA; actives raise or lower the signal. A digest of the protocol:
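Read-out: DR5-driven reporter transcript measured by RT-PCR, 6-FAM primer extension, HpaI digest and capillary electrophoresis. Human HepG2 liver cells carry transiently transfected cis-element reporter constructs; dosing lasts 24 h. Gain or loss of signal fitted against DMSO baseline.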

The target of test [8] is Transcription factor E2F1 (Homo sapiens) (UniProt Q01094). Description: ATG_E2F_CIS: Attagene CIS-FACTORIAL HepG2 Assay for human E2F Transcription Factor 1 (AID 2282935). To be noted: HepG2 Attagene cis-reporter, E2F reporter RNA transcripts; actives raise or lower the signal. A digest of the protocol:
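Transient MRTU transfection of HepG2; 24 h compound exposure; RNA → oligo(dT) RT → PCR → FAM label → HpaI cut → CE fluorescence. Gain/loss of signal fit against DMSO.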

Test [9] in a line: ATG_E_Box_CIS: Attagene CIS-FACTORIAL HepG2 Assay for human Enhancer Box (E-box) (AID 2282936). To be noted: HepG2 E-box cis-reporter transcription, actives raise or lower the signal. A digest of the protocol:
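Transiently transfected HepG2, endogenous TF-driven reporters, 24 h dosing. Readout: RT-PCR plus capillary electrophoresis of fluorescent reporter fragments. Gain or loss of signal fitted bidirectionally against DMSO baseline.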

Test [10] in a line: ATG_M_61_CIS: Attagene CIS-FACTORIAL HepG2 Assay for M61 Transcription Factor (Internal Marker) (AID 2282937). The conditions noted are these: HepG2 Attagene CIS-FACTORIAL M61 internal marker reporter; actives raise or lower the signal. A digest of the protocol:
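Fluorescence from labelled cDNA fragments, separated by capillary electrophoresis, quantifies reporter induction. HepG2 cells bearing transiently transfected cis-promoter MRTUs were incubated with test chemical for 24 h; DMSO defined baseline for gain/loss fitting.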

The nature of test [11]: ATG_EGR_CIS: Attagene CIS-FACTORIAL HepG2 Assay for human Early Growth Response 1 (EGR1) (AID 2282938). The conditions noted are these: HepG2 Attagene CIS-FACTORIAL EGR reporter mRNA; actives raise or lower the signal. An outline of the steps: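 Cell-based multiplex transcription assay: HepG2 carrying transfected cis-element reporter units, 24 h chemical treatment. Fluorescence from capillary electrophoresis of RT-PCR products gives mRNA levels; fitting is bidirectional relative to DMSO.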

Test [12] in a line: ATG_M_19_CIS: Attagene CIS-FACTORIAL HepG2 Assay for M19 Transcription Factor (Internal Marker) (AID 2282939). To be noted: HepG2 Attagene CIS-FACTORIAL M19 internal marker reporter; actives raise or lower the signal. A digest of the protocol: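 Background-control endpoint from a multiplexed HepG2 reporter panel. Cells carrying cis-regulated reporter constructs are treated 24 h, then reporter transcripts are amplified, fluorescently labelled and sized by capillary electrophoresis. DMSO defines baseline.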

The nature of test [13]: ATG_Ets_CIS: Attagene CIS-FACTORIAL HepG2 Assay for human Erythroblast Transformation Specific (ETS) (AID 2282941). To be noted: HepG2 ETS cis-reporter transcription, actives raise or lower the signal. An outline of the steps:
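Cis-regulated reporter mRNA induction in HepG2 (transient transfection), 24 h exposure, RT-PCR plus capillary electrophoresis detection; DMSO serves as negative control and baseline.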

Test [14] concerns the target Hepatocyte nuclear factor 3-beta (Homo sapiens) (UniProt Q9Y261). Description: ATG_FoxA2_CIS: Attagene CIS-FACTORIAL HepG2 Assay for human Forkhead box A2 (FOXA2) (AID 2282942). The conditions noted are these: HepG2 cis-reporter transcription factor activity, 24 h; actives raise or lower the signal. An outline of the steps:
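In transiently transfected human HepG2 cells, promoter-driven reporter mRNA levels after 24 h chemical exposure are determined via RT-PCR with capillary electrophoresis. DMSO serves as baseline for bidirectional fitting.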

The nature of test [15]: ATG_FoxO_CIS: Attagene CIS-FACTORIAL HepG2 Assay for human Forkhead box O (FoxO) (AID 2282943). The conditions noted are these: HepG2 Attagene cis-reporter, FoxO element, mRNA; actives raise or lower the signal. An outline of the steps:
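Read-out: fluorescence of 6-FAM-labelled reporter cDNA fragments resolved by capillary electrophoresis. Transiently transfected HepG2 cells were dosed for 24 h; activity fitted in both directions relative to DMSO controls.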

Test [16] is described as follows: ATG_GLI_CIS: Attagene CIS-FACTORIAL HepG2 Assay for human Zinc Finger Protein GLI1 (AID 2282945). The conditions noted are these: HepG2, Attagene cis-factorial reporter mRNA, GLI element; actives raise or lower the signal. An outline of the steps: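 Transiently transfected HepG2 cells report endogenous transcription factor activity via cis-element-driven reporter units. After 24 h compound exposure, reporter mRNA was measured by RT-PCR with capillary electrophoresis; bidirectional fitting against DMSO baseline.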

The target of test [17] is Bile acid receptor (Homo sapiens) (UniProt Q96RI1). Description: ATG_IR1_CIS: Attagene CIS-FACTORIAL HepG2 Assay for human Nuclear Receptor Subfamily 1 Group H Member 4 (NR1H4), IR1 submotif (AID 2282946). The conditions noted are these: IR1 reporter transcription, actives raise or lower the signal. An outline of the steps: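 Fluorescence of capillary-separated, HpaI-digested RT-PCR reporter products gave IR1-element mRNA induction in HepG2 cells 24 h after dosing. Endogenous transcription factors drove the cis-regulated reporters; activity was fitted bidirectionally against DMSO.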
Chain of Bile acid receptor (Homo sapiens) (Q96RI1 whole entry, looked up): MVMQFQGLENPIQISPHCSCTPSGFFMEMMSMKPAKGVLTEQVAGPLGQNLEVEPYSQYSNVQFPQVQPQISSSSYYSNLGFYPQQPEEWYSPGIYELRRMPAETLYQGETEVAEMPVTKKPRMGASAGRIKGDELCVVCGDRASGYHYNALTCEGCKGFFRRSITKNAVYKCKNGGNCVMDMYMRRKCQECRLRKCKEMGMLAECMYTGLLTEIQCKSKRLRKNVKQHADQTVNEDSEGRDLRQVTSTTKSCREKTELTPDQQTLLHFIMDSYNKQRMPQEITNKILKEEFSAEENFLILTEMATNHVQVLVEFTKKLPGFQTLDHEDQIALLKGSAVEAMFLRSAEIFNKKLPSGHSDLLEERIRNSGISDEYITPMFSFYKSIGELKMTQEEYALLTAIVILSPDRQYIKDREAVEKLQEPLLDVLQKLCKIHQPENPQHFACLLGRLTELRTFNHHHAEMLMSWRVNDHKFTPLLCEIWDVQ

Test [18] is described as follows: ATG_DR4_LXR_CIS: Attagene CIS-FACTORIAL HepG2 Assay for human Liver X Receptor (LXR), DR4 submotif (AID 2282929). To be noted: HepG2 Attagene DR4 cis-reporter, mRNA transcription; actives raise or lower the signal. A digest of the protocol:
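Measures endogenous transcription factor activity via a DR4-driven reporter transcript in human HepG2 cells. Compounds incubated 24 h; mRNA quantified by RT-PCR and capillary electrophoresis, analysed as gain or loss of signal versus DMSO.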

The nature of test [19]: ATG_GATA_CIS: Attagene CIS-FACTORIAL HepG2 Assay for human GATA Binding Protein (AID 2282944). To be noted: HepG2 GATA cis-element reporter, Attagene multiplex mRNA; actives raise or lower the signal. A digest of the protocol:
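Endogenous transcription factor activity was captured through cis-promoter-driven reporters in transfected HepG2 cells. After 24 h exposure, reporter transcripts were quantified by RT-PCR with fluorescent capillary electrophoresis, and responses fitted both directions against DMSO.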

Molecules are shown by their SMILES. Calls of active or inactive are those of the source. How the source made its calls: active means hit-call score of the fitted dose curve at least 0.9, where 1 is the maximum; inactive means score below 0.9.

Chain of Hepatocyte nuclear factor 3-beta (Homo sapiens) (Q9Y261 whole entry, looked up): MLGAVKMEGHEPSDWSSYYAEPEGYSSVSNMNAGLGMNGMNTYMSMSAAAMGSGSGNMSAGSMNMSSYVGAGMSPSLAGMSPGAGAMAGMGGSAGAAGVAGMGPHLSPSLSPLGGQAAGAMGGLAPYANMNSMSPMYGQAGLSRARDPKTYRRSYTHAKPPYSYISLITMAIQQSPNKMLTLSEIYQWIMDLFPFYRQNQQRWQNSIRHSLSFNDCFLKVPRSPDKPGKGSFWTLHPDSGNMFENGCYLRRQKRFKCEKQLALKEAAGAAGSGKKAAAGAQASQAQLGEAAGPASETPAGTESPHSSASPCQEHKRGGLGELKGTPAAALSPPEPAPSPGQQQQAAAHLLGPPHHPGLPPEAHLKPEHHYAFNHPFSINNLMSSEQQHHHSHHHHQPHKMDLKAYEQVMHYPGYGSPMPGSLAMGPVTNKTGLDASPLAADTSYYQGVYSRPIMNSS
Chain of Retinoic acid receptor alpha (Homo sapiens) (P10276 whole entry, looked up): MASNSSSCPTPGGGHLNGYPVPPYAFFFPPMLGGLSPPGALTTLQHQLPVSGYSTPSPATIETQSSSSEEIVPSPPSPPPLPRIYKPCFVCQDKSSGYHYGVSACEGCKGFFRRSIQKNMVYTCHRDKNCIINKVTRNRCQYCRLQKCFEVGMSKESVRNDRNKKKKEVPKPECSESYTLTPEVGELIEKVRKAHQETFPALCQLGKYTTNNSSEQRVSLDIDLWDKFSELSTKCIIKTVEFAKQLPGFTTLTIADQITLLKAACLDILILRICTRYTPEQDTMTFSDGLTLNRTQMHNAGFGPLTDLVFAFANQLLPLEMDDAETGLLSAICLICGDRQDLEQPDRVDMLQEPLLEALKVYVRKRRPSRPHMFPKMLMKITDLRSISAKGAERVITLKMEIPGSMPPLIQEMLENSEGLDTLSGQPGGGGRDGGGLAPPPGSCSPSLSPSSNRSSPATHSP
Chain of Transcription factor E2F1 (Homo sapiens) (Q01094 whole entry, looked up): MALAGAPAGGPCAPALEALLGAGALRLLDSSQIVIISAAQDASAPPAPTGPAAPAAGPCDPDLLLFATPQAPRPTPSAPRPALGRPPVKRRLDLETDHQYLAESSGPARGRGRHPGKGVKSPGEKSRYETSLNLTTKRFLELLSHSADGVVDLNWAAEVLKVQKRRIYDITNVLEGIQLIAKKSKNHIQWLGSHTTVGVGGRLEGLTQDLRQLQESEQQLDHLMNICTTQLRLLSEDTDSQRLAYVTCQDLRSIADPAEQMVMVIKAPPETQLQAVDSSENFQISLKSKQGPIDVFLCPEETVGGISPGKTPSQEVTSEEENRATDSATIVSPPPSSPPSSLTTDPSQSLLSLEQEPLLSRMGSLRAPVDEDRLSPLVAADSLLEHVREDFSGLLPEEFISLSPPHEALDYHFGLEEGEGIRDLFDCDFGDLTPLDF

For `[Cl][Au]([Cl])[Cl]`, the compound was classed as inactive in test [1], in test [2], in [5], in test [6], in [7] and in test [8]. For the same compound, the result in test [9], in [10], in test [11], in [12], in test [13] and in test [14] was inactive. For the same compound, the call in test [15], in test [16] and in test [17] was inactive. In addition, the AC50 in test [3] is 39.8 µM (active); in test [4], 72.6 µM (active).
For `C=C(C)[C@H]1CC=C(C)C(=O)C1`, the compound was classed as inactive in [1], in test [2], in test [18], in test [3], in test [4] and in [5]. Further, the outcome in [6], in test [8], in [9], in test [10], in test [11] and in [12] was inactive. Further, the compound was called inactive in test [14], in [15], in test [19] and in test [16].
In the case of `CCCCCCCC/C=C\CCCCCCCC(=O)OCC`, the compound was classed as inactive in [1], in [2], in test [3], in test [4], in [5] and in [6]. Further, the call in [7], in test [8], in test [9], in test [10], in [11] and in test [12] was inactive. Moreover, the compound was classed as inactive in test [13], in [14], in [15] and in test [16].
With `C1CCCCC1`, the call in test [1], in test [2], in test [18], in test [3], in test [4] and in [5] was inactive. In addition, the result in test [6], in [7], in test [8], in [10], in test [11] and in test [12] was inactive. Also, the outcome in [13], in test [14], in test [15], in test [19], in [16] and in test [17] was inactive.
Consider `CC1=CC[C@@]23C[C@@H]1C(C)(C)[C@@H]2CC[C@H]3C`, for which the compound was called inactive in [1], in test [2], in test [3], in [4], in test [5] and in [6]. The compound was classed as inactive in test [7], in test [8], in test [9], in test [10], in [12] and in test [13]. Besides, the outcome in test [14], in test [19] and in [16] was inactive. Besides, the AC50 in [18] was 165 µM (active); in test [15], 157 µM (active).
As for `CC(=O)NCCO`, the result in [1], in test [2], in test [3], in test [4], in [5] and in test [6] was inactive. The call in test [7], in test [8], in test [9], in test [10], in test [12] and in test [13] was inactive. The compound was classed as inactive in test [14], in [15], in test [19] and in test [16].
Regarding `CC(C=O)Cc1ccc(C(C)(C)C)cc1` (stereo not given), the call in test [1], in [2], in test [18], in [3], in test [4] and in test [5] was inactive. Also, the call in test [6], in test [7], in [8], in test [10], in test [11] and in test [12] was inactive. The call in test [13], in test [14], in test [15], in test [19] and in test [17] was inactive.
On to `C=C(CC(=O)O)C(=O)O`, for which the result in test [1], in test [2], in test [18], in test [3], in test [4] and in test [6] was inactive. The outcome in test [9], in [10], in test [11], in test [13], in [14] and in test [16] was inactive. The result in test [17] was inactive.

As a reminder, the AC50 is the concentration giving half of the maximal activity seen.
